Compound activity as filed in PubChem.
This is a sample that favours compounds with a hit; in the whole collection about 1.8% have one here.
ERAP1 inh: inhibitors of human ERAP1 aminopeptidase; AID 652197; inhibition, % at 10.7 µM; recombinant ERAP1, Leu-AMC fluorescence, 60 min; Q9NZ08; hit rate 0.15% among 340,000;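 active = mean replicate inhibition of at least 30%, or all replicates individually reaching that 30% level; inactive = mean below 30% and not every replicate reaching it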;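 note: 0% = neutral control wells and 100% = L-leucinethiol positive control wells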
ERp5 block: ERp5 (human) disulfide isomerase inhibition. Q15084. hit rate 0.05% among 350,000. inhibition, % at 9.99 µM. AID 651711. ERp5 insulin aggregation, absorbance 650 nm, 90 min;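 active = mean replicate inhibition above about 25%, with every replicate also reaching it, limit read from the data, passing the limit was not always enough; inconclusive = only one of those two criteria met; inactive = neither criterion met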
Target sequence (Q15084 whole entry, looked up): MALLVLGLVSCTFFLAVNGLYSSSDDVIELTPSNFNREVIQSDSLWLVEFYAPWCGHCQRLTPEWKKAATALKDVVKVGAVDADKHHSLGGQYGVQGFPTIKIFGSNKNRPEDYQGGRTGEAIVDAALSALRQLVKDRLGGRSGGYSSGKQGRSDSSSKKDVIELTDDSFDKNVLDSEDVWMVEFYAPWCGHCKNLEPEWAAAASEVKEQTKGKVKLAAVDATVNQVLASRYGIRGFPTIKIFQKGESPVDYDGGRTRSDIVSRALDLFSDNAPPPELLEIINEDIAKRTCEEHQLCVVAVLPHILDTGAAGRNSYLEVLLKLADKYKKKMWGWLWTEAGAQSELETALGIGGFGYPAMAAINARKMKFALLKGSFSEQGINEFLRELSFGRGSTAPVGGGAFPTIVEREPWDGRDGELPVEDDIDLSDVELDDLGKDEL
AF4-AF9 inh: inhibitors of human MLL-AF4/AF9 interaction; P42568; AlphaScreen, biotin-AF4 peptide binding to FLAG-AF9; inhibition, % at 10 µM; hit rate 0.47% among 350,000;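 active = every replicate reaching a set inhibition limit, whatever the replicate mean, cut at about 25% in these data; inconclusive = mean inhibition reaches that limit but some replicates miss it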;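 note: 0% = plate neutral control median and 100% = total signal loss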
DENV2 CPE rescue: inhibitors of DENV2 cytopathic effect; DENV2-infected cells, cytopathic effect rescue, plate reader; CPE inhibition, % at 9.99 µM; hit rate 1.7% among 350,000; AID 651640; in the data active = CPE inhibition above about 20%, passing the limit was not always enough; inconclusive = no clear call, values can overlap the other calls; tested in BHK-21 cells;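 note: 0% = median of neutral control wells and 100% = median of positive control wells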
PDI inh: inhibitors of human protein disulfide isomerase. inhibition, % at 10 µM. PDI insulin aggregation turbidity, A650, 90 min. AID 588391. hit rate 0.052% among 350,000;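 active = mean inhibition across replicates of 30% or more, whatever share of single replicates reach that level; inconclusive = mean inhibition below 30% while every single replicate reaches 30%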
An asterisk follows results filed as active; ? = inconclusive; . = no result given.

SMILES	ERAP1 inh	ERp5 block	AF4-AF9 inh	DENV2 CPE rescue	PDI inh
CC(=O)N1[C@@H](CO)[C@H](c2ccc(-c3ccc(F)cc3)cc2)[C@@H]1CNC(=O)C1CC1	.	.	.	-2.6	.
COc1ccc(OC)c(CN2C(=O)CN(S(C)(=O)=O)CC2(C)C(=O)NCc2ccccc2)c1 (configuration not stated)	-0.9	5.0	.	32.4*	.
CC[C@]12c3[nH]c4ccccc4c3CCN1C(=O)C(CC(=O)NCCC1=CCCCC1)C[C@@H]2C(=O)N1CCN(C(=O)C2CC2)CC1 (some centres not stated)	1.6	1.0	-0.8	54.5*	-6.2
O=C(C[C@@H]1C[C@H]2c3cc(NC(=O)C4CCC4)ccc3O[C@H]2[C@@H](CO)O1)NCc1ccncc1	-0.1	2.2	-1.9	-5.2	.
COC(=O)[C@@]12CCCCN1[C@H](c1ccc(-c3ccc(F)cc3)cc1)[C@H]1C(=O)N(C)C(=O)[C@H]12	2.6	-2.7	-4.0	39.0*	-5.5
O=C(NC(=S)N1CCN(c2ccccc2)CC1)c1c(F)cccc1F	-1.4	1.4	-4.4	74.5*	-5.4
COc1ccc(C(=O)Nc2ccc3c(c2)C(=O)N(C)C[C@H](OC)[C@@H](C)CN[C@H](C)CO3)cc1	0.6	2.4	-0.5	4.9	.
CS(=O)(=O)N(CC(=O)N1CCOCC1)c1cccc(Cl)c1	34.3*	3.5	0.4	16.9	-4.6
C[C@@H]1CCCCO[C@@H](CN(C)CC2CCCCC2)[C@H](C)CN([C@@H](C)CO)C(=O)c2cc(NS(=O)(=O)c3ccc(Cl)cc3)ccc2O1	.	.	.	-23.9	.
C[C@@H]1CCCCO[C@@H](CN(C)C(=O)Nc2ccc3c(c2)OCO3)[C@@H](C)CN([C@H](C)CO)C(=O)c2cc(NS(=O)(=O)c3ccc(Cl)cc3)ccc2O1	-4.0	-1.1	-10.2	-6.9	.
C[C@@H]1CN([C@@H](C)CO)C(=O)c2cc(NC(=O)CCC(F)(F)F)ccc2O[C@@H](C)CCCCO[C@H]1CN(C)C(=O)c1ccccc1	-0.8	0.4	-3.4	-7.8	.
COc1ccc(CN(C)C[C@H]2Oc3ccc(NC(=O)Nc4ccc(C(F)(F)F)cc4)cc3C(=O)N([C@@H](C)CO)C[C@H]2C)cc1	-1.0	-3.9	1.0	4.3	.
COc1ccc(C(=O)COC(=O)CCN=C2NS(=O)(=O)c3ccccc32)c(OC)c1	-2.3	-2.4	-19.4	82.5*	7.4
Cc1ccc(NC2=C(Cl)C(=O)c3ccccc3C2=O)cc1	0.1	-5.0	3.1	83.3*	-8.6
CC(C)c1ccc(S(=O)(=O)N2CCN(C(=O)n3ccnc3)CC2)cc1	-0.3	0.8	1.5	31.1*	-2.0
CO[C@@H]1CC[C@@H]2CCN(C)C(=O)CC3(CCCCC3)CN(C)C(=O)c3cc(C#N)ccc3OC[C@H]1O2	-0.5	1.1	-1.2	11.6	.
NC(=O)C1CCN(C(=O)C2(NC(=O)Nc3cccc(F)c3)CCCCC2)CC1	-3.3	0.5	-1.8	44.8*	-1.8
C[C@@H]1CCCCO[C@@H](CN(C)CC2CC2)[C@@H](C)CN([C@H](C)CO)C(=O)c2cc(NS(=O)(=O)c3ccc(Cl)cc3)ccc2O1	-87.8	3.2	4.6	47.9*	.
CCn1c(SCC(=O)Nc2nc(-c3ccc(C)cc3)cs2)nnc1-c1ccccc1	.	.	.	.	3.9
CC(C)C[C@@H](CN1CCC[C@H]1CN1C(=O)C(=O)NC[C@@H]1Cc1ccccc1)N1C[C@H](Cc2ccc(O)cc2)N(CCc2ccccc2)C(=O)C1=O	-1.5	-0.3	-0.9	-4.0	.
CC(C)C#Cc1cnc2c(c1)C(=O)N([C@H](C)CO)C[C@@H](C)[C@H](CN(C)C(=O)C1CCC1)O2	0.2	1.9	-2.1	6.0	.
C[C@@H]1CCCCO[C@H](CN(C)C(=O)Nc2ccc(F)cc2)[C@H](C)CN([C@H](C)CO)C(=O)c2cc(NC(=O)Cc3ccccc3)ccc2O1	0.3	-1.5	-1.3	-8.0	.
COc1ccccc1NC(=O)N[C@H]1CC[C@@H](CCNS(=O)(=O)c2ccc(Cl)cc2)O[C@H]1CO	-1.9	5.4	2.1	20.5*	.
CNc1cccc(-c2ccccc2CO)n1	-1.6	0.9	1.3	30.1*	-7.2
O=S(=O)(O)c1cc(O)c2cc(Nc3ccccc3)ccc2c1	43.4*	12.8	3.1	-1.8	-1.5
SMILES	ERAP1 inh	ERp5 block	AF4-AF9 inh	DENV2 CPE rescue	PDI inh
CC[C@]12c3[nH]c4cc(-c5ccco5)ccc4c3CCN1C(=O)[C@@H](CC(=O)NCc1ccc(OC)c(OC)c1)C[C@@H]2C(=O)N1CCN(C(=O)c2ccco2)CC1	1.5	0.4	4.2	-6.3	37.5*
O=C(C[C@H]1C=C[C@@H](NC(=O)Nc2ccccc2)[C@@H](CO)O1)NCc1cccc(F)c1	-1.1	0.5	-2.4	-9.4	.
Cc1noc(C)c1S(=O)(=O)N(C)C[C@@H]1OCCCC[C@@H](C)Oc2ccc(NC(=O)NC3CCCCC3)cc2C(=O)N([C@@H](C)CO)C[C@@H]1C	-0.1	-2.0	-1.3	?	.
Cc1ccc(-c2csc(NCCn3c(C)nc4cc(C(F)(F)F)ccc43)n2)cc1	-4.4	3.8	3.6	45.0*	1.8
COc1ccc(S(=O)(=O)Nc2ccc3c(c2)C(=O)N(C)C[C@@H](OC)[C@H](C)CN(C)[C@H](C)CO3)cc1	2.6	-3.2	-1.4	-8.3	.
COc1ccc(S(=O)(=O)N2CCN(CC(=O)NC3CC3)CC2)cc1	-1.9	10.4	0.3	23.3*	-8.2
CCC(=O)N(C)C[C@H]1Oc2cc(C#Cc3ccccn3)ccc2S(=O)(=O)N([C@H](C)CO)C[C@H]1C	-0.1	-2.5	0.2	5.6	.
NC(=O)CC(NC(=O)Cc1cccc2ccccc12)c1ccc(NC2CCN(Cc3ccccc3)CC2)c([N+](=O)[O-])c1 (configuration not stated)	6.9	-3.2	53.6*	19.9	-5.2
CO[C@@H]1CN(C)C(=O)c2ccc(NC(=O)c3cc(C)on3)cc2OC[C@@H](C)N(S(=O)(=O)c2cccc(F)c2)C[C@H]1C	-1.5	-2.9	1.0	12.0	.
COc1ccc(CNC(=O)C[C@H]2CC[C@H]3[C@@H](COc4ccc(NC(=O)C(C)C)cc4C(=O)N3C)O2)cc1	.	.	-2.1	.	.
CC(=O)CSc1ccc(-c2nc3cc(C)c(C)cc3[nH]2)cn1	-5.2	3.0	-3.0	26.6*	10.3
COc1ccc(NC(=O)Nc2ccc3c(c2)C(=O)N([C@H](C)CO)C[C@H](C)[C@@H](CN(C)CC2CC2)OCCCC[C@@H](C)O3)cc1	2.1	-2.3	15.9	8.0	.
CC1(C)C[C@@H]2C[C@@](C)(CN2C(=O)c2ccccc2)C1	.	0.4	-0.2	5.1	2.2
C[C@@H]1CN([C@H](C)CO)C(=O)c2cccc(NC(=O)c3ccncc3)c2O[C@@H]1CN(C)Cc1ccc(Oc2ccccc2)cc1	-1.1	-1.4	25.0*	-0.5	.
